NR3A LBD binder: binders of NR3A ligand-binding domain, primary screen, biophysical, differential scanning fluorimetry, uHTS; 340,000 tested, 2.5% active; AID 1259313, 2017; Glutamate receptor ionotropic, NMDA 3A (GRIN3A) ligand-binding domain; Tm shift relative to glycine control, % at 25 µM; NR3A LBD differential scanning fluorimetry, Tm shift; 0% = protein alone, 100% = glycine-bound protein;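 active means melting temperature shift of at least 10% of the positive control shift, at one fixed dose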
Gli-Sufu block: Gli-Sufu pathway antagonists, primary screen, luciferase luminescence, Sufu-KO-LIGHT cells, uHTS; Sufu-KO-LIGHT fibroblasts, Gli luciferase reporter luminescence; 340,000 tested, 0.74% active; inhibition, % at 5 µM; AID 588413, 2011;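 active means inhibition above about 55%, limit read from the data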;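 further: 0% = DMSO-treated cells and 100% = wells with medium but no cells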
Mdm2 MdmX PPI: inhibitors of human Mdm2-MdmX association, primary screen, cell-based, luminescence, split luciferase, SaOS-2, uHTS; Protein Mdm4 (Homo sapiens) + E3 ubiquitin-protein ligase Mdm2 (Homo sapiens), …; SaOS-2 split-luciferase Mdm2/MdmX complementation; inhibition, % at 8 µM; 330,000 tested, 3% active; AID 485346, 2010;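 active means inhibition of at least 50% at 8 µM in the primary screen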
Beta cell apopt: inhibitors of cytokine-induced beta cell apoptosis, primary screen, luminescence; INS-1E cytokine-induced death, ATP luminescence, 48 h; percent of positive-control rescue, neutral wells zero; protection from apoptosis, % (concentration not given with the values); 300,000 tested, 0.8% active; AID 435005, 2010;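 active means Every replicate reaches about 75%, or at least half do and their mean reaches it too, limit read from the data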;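 further: 0% = cytokine-treated negative control wells and 100% = positive control rescue; higher means more ATP so stronger rescue from cytokine killing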
MPTP block: mitochondrial permeability transition pore inhibitors, primary screen, biochemical, isolated mouse mitochondria, absorbance. Ca2+ swelling absorbance, 30 min. inhibition, % at 10 µM. 360,000 tested, 1.4% active;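 active means inhibition of 50% or more, scaled per plate between neutral and stimulator controls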;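 further: 0% = DMSO wells given calcium and 100% = 1 mM EGTA wells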
CSC inhib: cancer stem cell viability inhibitors, primary screen, luminescence; AID 2717, 2010; inhibition, % at 7.5 µM; 300,000 tested, 1.1% active; cancer stem cell-like cells viability; in the data active means inhibition above about 75%; tested in HMLE shEcad cells
Mdm2 MdmX conf: Mdm2-MdmX complex disruptors, retested hits, confirmation, luminescence, single concentration; Mdm2-MdmX binding, luminescent assay; inhibition, % at 8 µM; 10,000 tested, 55% active; shares compounds with Mdm2 MdmX PPI; in the data active means inhibition above about 40%
Full FLuc ctr: full-length luciferase signal inhibition, confirmation, counter-screen for Mdm2/MdmX interaction inhibitor project, cell-based, single concentration, SaOS-2 | shares compounds with Mdm2 MdmX PPI | SaOS-2 full-length luciferase counterscreen, luminescence | inhibition, % at 8 µM | 6,200 tested, 77% active | AID 504607, 2011;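 active means mean inhibition at 8 µM reaching about 37%, which flags the compound as non-specific, limit read from the data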;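 further: p53-null SaOS-2 cells with luciferase driven by a doxycycline-inducible promoter; compound on cells about two nights before reading with doxycycline added after day one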
* hit, by the source's call; u = inconclusive; x = not tested or not shown. The list is not random: actives were taken first. Their share in the collection is about 6.6%.

SMILES	NR3A LBD binder	Gli-Sufu block	Mdm2 MdmX PPI	Beta cell apopt	MPTP block	CSC inhib	Mdm2 MdmX conf	Full FLuc ctr
CCC(C)NC(=O)C1CCC(=O)N1CCc1ccccc1 (centres undefined)	-1	6	13	0	-1	-2	x	x
COC(=O)c1cc2sccc2n1Cc1nc(-c2ccc(Cl)cc2)oc1C	-1	-11	51*	-3	1	-2	15	x
C[n+]1cc(-c2ccccc2)n2c1CCCCC2	0	20	-4	6	-4	x	x	x
COc1c(Cl)cnn(-c2ccccc2)c1=O	2	5	27	5	0	-13	x	x
O=C(Nc1ncnc2c1C(c1ccccc1)c1c(ccc3ccccc13)O2)c1ccccc1 (centres undefined)	-25	27	65*	82*	-2	x	52*	45*
COc1cc(C(C[N+](=O)[O-])c2c(C)cc3ccccn23)ccc1O (centres undefined)	-8	19	-21	14	5	23	x	x
CN(C(=O)c1ccc(NC(=O)C2CCN(C(=O)OC(C)(C)C)CC2)cc1)C1CCC1	-2	8	8	0	-3	-12	x	x
O=[N+]([O-])c1ccc(Nc2ccccc2O)c([N+](=O)[O-])c1	x	x	x	x	7	x	x	x
COc1ccc(-n2ncc3c(N4CCCCC4)ncnc32)cc1	-4	56*	87*	14	0	-1	86*	73*
Cc1cccc2cc(C(c3nnnn3Cc3ccccc3)N3CCCc4ccccc43)c(=O)[nH]c12 (centres undefined)	0	0	88*	-7	-3	x	2	x
Cc1cc(C(=O)Nc2ccc(S(=O)(=O)N3CCCC3)cc2)cs1	1	-3	10	1	0	6	x	x
Clc1ccc2c(c1)C(C1=NCCN1)c1ccccc1CS2 (centres undefined)	-7	9	51*	6	0	41	53*	48*
CCOc1cc(NC(=O)C2CC2)c(OCC)cc1NC(=O)c1ccccc1OCC	-4	-8	36	31	2	40	x	x
CC(C)C(=O)Nc1cccc(S(=O)(=O)NC2=NCCC2)c1	x	x	x	x	-1	x	x	x
Nc1nc(-c2ccccc2)nc(-c2ccccc2O)n1	7	23	62*	3	0	11	25	x
CS(=O)(=O)Oc1ccc(Br)cc1/C=C1/N=C(c2ccco2)OC1=O	-2	-27	1	-1	-1	-2	x	x
COC(=O)/C(=C\Nc1ccc(Cl)cc1Cl)NC(=O)c1ccc(OC)cc1	-4	-5	52*	29	1	71	43*	70*
CCc1ccccc1NC(=O)CSc1nc(C)c(C)o1	1	0	7	-3	1	x	x	x
O=C(CSc1nc2ccc(Nc3nc(N4CCOCC4)nc(N4CCOCC4)n3)cc2s1)Nc1ccccc1F	-4	12	91*	7	1	-4	26	x
COc1ccc(C(=O)Nc2ccccc2C(=O)NC(C(=O)NCc2ccco2)C(C)C)cc1 (centres undefined)	0	0	74*	11	2	7	-9	x
CC1=Nc2cc(C(=O)NCCCN3CCOCC3)ccc2Sc2c(C)ccc(C)c21	-2	10	66*	-9	0	47	11	x
CCCCn1c(-c2nonc2N)nc2ccccc21	1	-6	61*	-6	0	30	45*	50*
O=C(CSc1ncn[nH]1)N1N=C2/C(=C/c3ccccc3)CCCC2C1c1ccccc1 (centres undefined)	-9	2	53*	-6	6	x	19	x
S=C1NC2=C(CCCC2=C2SCCS2)C(c2ccccc2)N1 (centres undefined)	-2	-8	65*	-21	-2	42	23	x
O=C(NCC1CCCO1)c1cccc2c1C(=O)c1ccc(N3CCC(Cc4ccccc4)CC3)cc1S2(=O)=O (centres undefined)	1	13	54*	10	-1	x	19	x
SMILES	NR3A LBD binder	Gli-Sufu block	Mdm2 MdmX PPI	Beta cell apopt	MPTP block	CSC inhib	Mdm2 MdmX conf	Full FLuc ctr
CCc1ccc(-c2cc(C(=O)N/N=C/c3ccccn3)[nH]n2)cc1	-2	-7	6	2	-2	-1	x	x
CCCCN(C(=O)C(C)Oc1ccc(Br)cc1)c1c(N)n(CC(C)C)c(=O)[nH]c1=O (centres undefined)	-1	-7	7	-1	0	x	x	x
Nc1ncn([C@@H]2O[C@H](CO)[C@@H](O)[C@H]2O)c(=O)n1	-2	23	52*	4	2	51	50*	59*
O=C(NCc1cccs1)Nc1cccc(Cl)c1	-8	-39	23	4	2	-11	x	x
O=C(O)CCCCCn1c(SCC(=O)c2ccc(O)c(O)c2)nc2ccsc2c1=O	2	-25	4	-8	1	15	x	x
COc1cc(Nc2ccc(C)cc2)c([N+](=O)[O-])nc1[N+](=O)[O-]	-5	-8	53*	50	0	u	42*	87*
CC(C)[C@H]1COCCS(=O)(=O)N1Cc1ccccc1	-2	-5	9	4	0	-13	x	x
O=C(NCCCO)c1c(O)c2cccc3c2n(c1=O)CCC3	2	-1	81*	1	0	9	56*	25
O=C(CNC(=O)c1ccco1)N=Nc1c(O)n(CCc2ccccc2)c2ccccc12	-2	0	62*	17	3	48	56*	106*
CCCS(=O)(=O)N1CCN(Cc2ccccc2C(F)(F)F)CC1	-1	1	11	-11	0	0	x	x
O=S1(=O)C=C(Sc2nc3cc(Cl)ccc3o2)c2ccccc21	-8	2	97*	-12	2	9	96*	51*
Cn1nc(OC(=O)Nc2ccccc2)cc1C(F)(F)F	x	x	-14	1	x	x	x	x
COc1ccc(-c2cc(N)n(S(=O)(=O)c3c(F)c(F)c(F)c(F)c3F)n2)cc1OC	-3	10	81*	93*	1	42	100*	-1
CCCC(O)(CCC)C(=O)NN(C(=O)CCl)c1ccccc1	-2	2	58*	21	1	7	23	x

From PubChem
